The supplement of paper PMC10849652
Targets with a hit are over-represented here; the source holds about 7,900 in all. About 0.6% of all pairs of compound and target were hits.

compound: C1=CC(=CC=C1C2=NC3=C(N2)C=C(C=C3)C(=O)N)OC4=CC=C(C=C4)Cl; experiment: log2 fold change, soluble protein after heating vs DMSO (PISA); higher = thermal stabilisation; K562 cells, 10 uM, 30 min; active = over 0.2 and 3.5 SD of the protein, either way, in both replicates (recomputed)
Procedure, shortened: (§1)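 K562 cells at 2×10^6 cells/mL were given 10 μM compound for 30 min. Aliquots then went through 3 min of heating across 48°C-58°C, were pooled, and were extracted in PBS with 0.5% NP-40 at 4°C, and the supernatant after 21,000xg for 90 min was quantified by TMTpro 16plex LC-MS/MS with channel sums equalised. Thermal stability relative to control samples, from duplicates, is given as log2 fold change.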

Chain of UniProt O43592 (O43592 whole entry, looked up): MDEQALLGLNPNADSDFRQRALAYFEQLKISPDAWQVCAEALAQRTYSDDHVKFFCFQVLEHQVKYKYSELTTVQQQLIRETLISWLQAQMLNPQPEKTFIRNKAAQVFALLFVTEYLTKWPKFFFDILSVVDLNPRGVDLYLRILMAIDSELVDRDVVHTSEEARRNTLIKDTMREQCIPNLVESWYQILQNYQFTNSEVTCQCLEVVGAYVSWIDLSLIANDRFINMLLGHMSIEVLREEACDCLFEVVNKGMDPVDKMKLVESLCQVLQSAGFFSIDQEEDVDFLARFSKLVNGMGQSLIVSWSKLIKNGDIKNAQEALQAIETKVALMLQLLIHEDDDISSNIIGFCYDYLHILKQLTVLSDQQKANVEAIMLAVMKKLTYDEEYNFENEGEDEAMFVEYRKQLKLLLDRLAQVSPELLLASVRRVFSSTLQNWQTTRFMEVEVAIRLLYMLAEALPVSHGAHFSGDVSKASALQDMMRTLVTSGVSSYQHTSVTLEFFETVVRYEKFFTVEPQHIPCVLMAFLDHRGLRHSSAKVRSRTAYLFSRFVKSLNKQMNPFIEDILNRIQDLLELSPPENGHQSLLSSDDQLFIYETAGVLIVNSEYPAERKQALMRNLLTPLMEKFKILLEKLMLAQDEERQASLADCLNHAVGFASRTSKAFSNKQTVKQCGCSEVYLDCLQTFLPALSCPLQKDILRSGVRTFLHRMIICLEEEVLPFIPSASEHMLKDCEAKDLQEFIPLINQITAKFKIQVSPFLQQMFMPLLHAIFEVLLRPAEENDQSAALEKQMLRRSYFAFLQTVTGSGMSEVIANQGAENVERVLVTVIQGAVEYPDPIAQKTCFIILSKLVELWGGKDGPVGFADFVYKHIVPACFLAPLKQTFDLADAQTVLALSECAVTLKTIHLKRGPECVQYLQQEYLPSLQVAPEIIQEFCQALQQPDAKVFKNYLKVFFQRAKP
Chain of UniProt Q92890 (Q92890 whole entry, looked up): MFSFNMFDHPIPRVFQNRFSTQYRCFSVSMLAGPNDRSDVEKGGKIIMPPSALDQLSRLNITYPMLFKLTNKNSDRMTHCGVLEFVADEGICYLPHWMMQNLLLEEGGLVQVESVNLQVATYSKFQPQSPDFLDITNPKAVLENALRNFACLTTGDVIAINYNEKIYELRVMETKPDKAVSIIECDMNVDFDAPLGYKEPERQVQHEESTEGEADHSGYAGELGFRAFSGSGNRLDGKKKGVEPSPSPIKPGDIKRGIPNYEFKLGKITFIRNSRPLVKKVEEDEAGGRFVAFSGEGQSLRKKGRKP
Chain of UniProt Q93009 (Q93009 whole entry, looked up): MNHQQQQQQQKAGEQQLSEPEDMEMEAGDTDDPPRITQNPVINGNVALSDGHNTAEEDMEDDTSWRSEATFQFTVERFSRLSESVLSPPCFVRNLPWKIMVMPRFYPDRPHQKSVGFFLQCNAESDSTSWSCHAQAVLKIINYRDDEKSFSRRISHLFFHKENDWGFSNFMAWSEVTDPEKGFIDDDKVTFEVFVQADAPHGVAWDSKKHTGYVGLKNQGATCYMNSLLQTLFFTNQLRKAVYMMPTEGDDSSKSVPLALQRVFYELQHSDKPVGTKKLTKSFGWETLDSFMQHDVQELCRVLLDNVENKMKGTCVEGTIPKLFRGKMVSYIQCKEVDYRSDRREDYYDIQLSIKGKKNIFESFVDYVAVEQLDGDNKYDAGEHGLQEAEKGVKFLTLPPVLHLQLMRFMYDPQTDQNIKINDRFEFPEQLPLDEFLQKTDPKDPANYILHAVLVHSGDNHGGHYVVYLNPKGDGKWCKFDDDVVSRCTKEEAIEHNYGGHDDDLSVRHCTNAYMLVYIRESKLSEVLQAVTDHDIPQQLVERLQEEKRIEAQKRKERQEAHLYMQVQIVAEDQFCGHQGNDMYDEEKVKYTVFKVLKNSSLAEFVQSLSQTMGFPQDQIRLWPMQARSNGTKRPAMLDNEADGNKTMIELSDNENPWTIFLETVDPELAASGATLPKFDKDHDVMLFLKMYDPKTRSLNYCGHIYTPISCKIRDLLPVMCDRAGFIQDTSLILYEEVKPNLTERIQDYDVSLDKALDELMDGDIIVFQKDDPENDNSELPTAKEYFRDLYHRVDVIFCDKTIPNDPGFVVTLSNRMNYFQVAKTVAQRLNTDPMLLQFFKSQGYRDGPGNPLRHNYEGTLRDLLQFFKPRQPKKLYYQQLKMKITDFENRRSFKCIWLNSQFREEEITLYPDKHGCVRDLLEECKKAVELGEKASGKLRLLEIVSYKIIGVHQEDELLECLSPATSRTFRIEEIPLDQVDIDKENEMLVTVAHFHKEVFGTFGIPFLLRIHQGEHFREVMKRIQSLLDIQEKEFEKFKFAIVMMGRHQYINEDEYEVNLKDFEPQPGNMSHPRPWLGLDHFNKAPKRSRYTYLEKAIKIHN
Chain of UniProt Q96K49 (Q96K49 whole entry, looked up): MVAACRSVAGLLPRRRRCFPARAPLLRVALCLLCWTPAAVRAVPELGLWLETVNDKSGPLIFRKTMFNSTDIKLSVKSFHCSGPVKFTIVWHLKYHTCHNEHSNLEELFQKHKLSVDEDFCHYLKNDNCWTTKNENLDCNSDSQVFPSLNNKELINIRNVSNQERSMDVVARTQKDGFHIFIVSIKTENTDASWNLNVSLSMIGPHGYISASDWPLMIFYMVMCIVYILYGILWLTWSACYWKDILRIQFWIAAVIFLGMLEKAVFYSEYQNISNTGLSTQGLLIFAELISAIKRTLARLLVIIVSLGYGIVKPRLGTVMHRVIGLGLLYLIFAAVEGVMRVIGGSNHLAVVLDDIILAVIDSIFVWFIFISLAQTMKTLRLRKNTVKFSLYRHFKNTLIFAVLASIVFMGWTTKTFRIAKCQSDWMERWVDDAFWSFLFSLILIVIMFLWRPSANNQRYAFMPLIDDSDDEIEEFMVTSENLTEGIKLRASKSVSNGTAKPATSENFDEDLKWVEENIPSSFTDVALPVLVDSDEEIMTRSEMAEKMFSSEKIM
Chain of UniProt O95379 (O95379 whole entry, looked up): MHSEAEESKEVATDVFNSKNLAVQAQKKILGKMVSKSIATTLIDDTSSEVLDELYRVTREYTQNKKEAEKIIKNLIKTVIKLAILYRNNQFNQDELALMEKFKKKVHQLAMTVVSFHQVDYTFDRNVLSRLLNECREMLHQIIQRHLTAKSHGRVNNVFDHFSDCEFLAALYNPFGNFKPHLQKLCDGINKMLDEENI
Chain of UniProt Q9UL33 (Q9UL33 whole entry, looked up): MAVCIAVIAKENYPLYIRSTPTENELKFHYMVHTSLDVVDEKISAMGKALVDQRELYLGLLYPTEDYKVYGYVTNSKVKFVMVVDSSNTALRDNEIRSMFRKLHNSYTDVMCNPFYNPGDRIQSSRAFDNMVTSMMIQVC
Chain of UniProt Q5BJH2 (Q5BJH2 whole entry, looked up): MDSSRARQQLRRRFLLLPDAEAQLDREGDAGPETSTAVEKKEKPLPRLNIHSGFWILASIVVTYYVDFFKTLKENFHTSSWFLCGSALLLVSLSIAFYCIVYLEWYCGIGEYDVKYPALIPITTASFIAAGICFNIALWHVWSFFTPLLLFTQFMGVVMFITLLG
Chain of UniProt Q9UHP3 (Q9UHP3 whole entry, looked up): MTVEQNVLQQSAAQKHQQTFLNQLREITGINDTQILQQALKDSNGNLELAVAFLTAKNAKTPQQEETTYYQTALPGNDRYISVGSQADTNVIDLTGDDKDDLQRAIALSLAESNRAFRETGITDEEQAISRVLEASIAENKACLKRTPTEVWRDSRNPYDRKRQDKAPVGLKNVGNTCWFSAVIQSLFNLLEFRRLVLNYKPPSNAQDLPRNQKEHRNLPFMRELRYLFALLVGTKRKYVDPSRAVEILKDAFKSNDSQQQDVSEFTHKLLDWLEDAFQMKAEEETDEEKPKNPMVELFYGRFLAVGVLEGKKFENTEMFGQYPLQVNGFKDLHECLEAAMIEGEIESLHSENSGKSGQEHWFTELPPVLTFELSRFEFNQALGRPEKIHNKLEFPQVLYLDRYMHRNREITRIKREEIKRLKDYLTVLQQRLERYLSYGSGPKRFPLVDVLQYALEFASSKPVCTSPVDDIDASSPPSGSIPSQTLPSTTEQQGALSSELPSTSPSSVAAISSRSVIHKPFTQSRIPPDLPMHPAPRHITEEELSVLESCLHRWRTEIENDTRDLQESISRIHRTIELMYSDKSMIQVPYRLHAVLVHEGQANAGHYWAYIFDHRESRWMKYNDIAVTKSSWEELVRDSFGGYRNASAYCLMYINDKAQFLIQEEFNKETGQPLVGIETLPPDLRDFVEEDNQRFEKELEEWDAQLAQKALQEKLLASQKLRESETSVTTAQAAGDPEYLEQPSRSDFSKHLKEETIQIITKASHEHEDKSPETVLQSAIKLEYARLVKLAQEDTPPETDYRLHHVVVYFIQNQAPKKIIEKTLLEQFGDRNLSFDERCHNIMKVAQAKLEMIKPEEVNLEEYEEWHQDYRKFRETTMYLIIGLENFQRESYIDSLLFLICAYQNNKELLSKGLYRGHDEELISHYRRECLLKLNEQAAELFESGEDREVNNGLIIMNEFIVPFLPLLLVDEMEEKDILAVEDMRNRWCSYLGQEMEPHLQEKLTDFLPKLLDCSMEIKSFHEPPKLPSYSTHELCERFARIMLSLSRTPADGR
Chain of UniProt Q9BTX3 (Q9BTX3 whole entry, looked up): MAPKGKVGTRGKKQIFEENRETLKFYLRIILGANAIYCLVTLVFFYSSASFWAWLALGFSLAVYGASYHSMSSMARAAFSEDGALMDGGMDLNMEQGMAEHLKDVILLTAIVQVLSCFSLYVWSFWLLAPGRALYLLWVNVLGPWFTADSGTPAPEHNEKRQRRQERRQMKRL
Chain of UniProt P61960 (P61960 whole entry, looked up): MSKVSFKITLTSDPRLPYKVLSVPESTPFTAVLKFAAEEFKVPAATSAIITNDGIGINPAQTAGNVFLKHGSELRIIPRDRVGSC
Chain of UniProt Q86SZ2 (Q86SZ2 whole entry, looked up): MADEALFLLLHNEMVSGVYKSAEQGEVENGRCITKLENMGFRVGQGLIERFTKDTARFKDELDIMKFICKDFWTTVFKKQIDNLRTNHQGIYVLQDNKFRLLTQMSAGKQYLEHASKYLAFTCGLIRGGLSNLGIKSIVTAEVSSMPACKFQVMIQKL

log2 fold change, inactive:
TMEM223 (UniProt A0PJW6) 0.002
USP25 isoform 3 (UniProt Q9UHP3) 0.002
VPS41 (UniProt P49754) -0.018
WDR47 (UniProt O94967) -0.002
TMEM128 (UniProt Q5BJH2) 0.034
WDR41 (UniProt Q9HAD4) 0.026
TMEM9 (UniProt Q9P0T7) -0.021
VPS51 (UniProt Q9UID3) -0.01
TYW1 (UniProt Q9NV66) 0.057
TUBAL3 (UniProt A6NHL2) 0.018
TOM1L1 (UniProt O75674) 0.044
TPR (UniProt P12270) -0.011
TP53BP1 isoform 2 (UniProt Q12888) -0.001
TRAPPC2L (UniProt Q9UL33) -0.273
U2AF1 isoform 2 (UniProt Q01081) -0.036
TMEM9B (UniProt Q9NQ34) -0.006
VPS37A (UniProt Q8NEZ2) -0.097
WEE1 (UniProt P30291) 0.047
TNFAIP8 isoform 4 (UniProt O95379) -0.028
UBAP2L isoform 5 (UniProt Q14157) 0
WDR43 (UniProt Q15061) -0.001
UFD1 isoform 1 (UniProt Q92890) -0.008
TRAPPC6B (UniProt Q86SZ2) -0.016
UCHL5 isoform 3 (UniProt Q9Y5K5) -0.124
XPOT (UniProt O43592) -0.058
TMEM208 (UniProt Q9BTX3) 0.046
UFM1 (UniProt P61960) 0.064
UQCR10 (UniProt Q9UDW1) -0.023
USP7 (UniProt Q93009) 0
WDR46 (UniProt O15213) 0.008
TTI2 (UniProt Q6NXR4) -0.035
XPO1 (UniProt O14980) -0.06
TRMT10A (UniProt Q8TBZ6) 0.031
TMEM87B (UniProt Q96K49) 0.013
VPS13B (UniProt Q7Z7G8) 0.009
VPS33A (UniProt Q96AX1) -0.01
VWA3B isoform 6 (UniProt Q502W6) -0.057

compound: C1=CC2=C(C=CC(=C2)/C=C\3/C(=O)NC(=NCC4=CC=CS4)S3)N=C1; experiment: as above
Procedure, shortened: as §1

log2 fold change, inactive:
TMEM223 (UniProt A0PJW6) -0.009
USP25 isoform 3 (UniProt Q9UHP3) 0.028
VPS41 (UniProt P49754) 0.086
WDR47 (UniProt O94967) -0.002
TMEM128 (UniProt Q5BJH2) -0.437
WDR41 (UniProt Q9HAD4) -0.016
TMEM9 (UniProt Q9P0T7) -0.034
VPS51 (UniProt Q9UID3) -0.002
TYW1 (UniProt Q9NV66) 0.003
TUBAL3 (UniProt A6NHL2) 0.048
TOM1L1 (UniProt O75674) -0.038
TPR (UniProt P12270) -0.098
TP53BP1 isoform 2 (UniProt Q12888) 0.012
TRAPPC2L (UniProt Q9UL33) -0.047
U2AF1 isoform 2 (UniProt Q01081) -0.038
TMEM9B (UniProt Q9NQ34) 0.055
VPS37A (UniProt Q8NEZ2) -0.054
WEE1 (UniProt P30291) -0.206
TNFAIP8 isoform 4 (UniProt O95379) 0.039
UBAP2L isoform 5 (UniProt Q14157) 0.013
WDR43 (UniProt Q15061) -0.028
UFD1 isoform 1 (UniProt Q92890) 0.012
TRAPPC6B (UniProt Q86SZ2) 0.011
UCHL5 isoform 3 (UniProt Q9Y5K5) -0.036
XPOT (UniProt O43592) 0.037
TMEM208 (UniProt Q9BTX3) 0.13
UFM1 (UniProt P61960) -0.015
UQCR10 (UniProt Q9UDW1) 0.034
USP7 (UniProt Q93009) 0.159
WDR46 (UniProt O15213) -0.154
TTI2 (UniProt Q6NXR4) 0.029
XPO1 (UniProt O14980) 0.061
TRMT10A (UniProt Q8TBZ6) 0.037
TMEM87B (UniProt Q96K49) 0.003
VPS13B (UniProt Q7Z7G8) 0.048
VPS33A (UniProt Q96AX1) 0.057
VWA3B isoform 6 (UniProt Q502W6) 0.048
